# hcDAF12 agonist: activators of H. contortus DAF-12 nuclear receptor. 370,000 tested, 1.4% active. activation, % at 6.8 µM. AID 652067. HEK293 hcDAF-12 lit1-tk-luc reporter, luminescence; 0% DMSO, 100% Δ7-dafachronic acid;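 active = activation above the mean of all tested compounds plus 3 SD, cut at about 5.5% in these data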;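 note: 100% = response to 3 µM Δ7-dafachronic acid high control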
# hgDAF-12 ag: agonists of H. glycines DAF-12 nuclear receptor; HEK293 GAL4-hgDAF12 UAS-luciferase reporter, agonist luminescence; normalized to butyrate control; activation, % at 6.8 µM; 370,000 tested, 1.8% active;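 active = activation above a cutoff set at the mean of all screened compounds plus 3 SD, cut at about 10% in these data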;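 note: 0% = DMSO wells and 100% = sodium butyrate wells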
# SMARCA2 act: activators of SMARCA2 function | activation, % at 9.1 µM | 370,000 tested, 1% active | MG213 cells, MMTV-luciferase reporter, dexamethasone, overnight; in the data active = activation above about 7.8%;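 note: 0% = vehicle wells and 100% = reference activator wells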
# ssDAF12 agonist: S. stercoralis DAF-12 activation, primary screen. HEK293 ssDAF-12/GRIP1 lit1-tk-luc reporter, luminescence; % of 3 µM dafachronic acid response. activation, % at 6.8 µM. 370,000 tested, 1% active. AID 652126;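 active = activation above the mean over all tested compounds plus 3 SD, cut at about 0.9% in these data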;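 note: 0% = DMSO-only wells and 100% = 3 µM delta7-dafachronic acid wells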
# DAX1 inh-1: inhibitors of human orphan nuclear receptor DAX1 (NR0B1); P51843; 340,000 tested, 0.99% active; inhibition, % at 6.75 µM; HEK293 Gal4-DAX1 luciferase reporter, luminescence;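 active = inhibition above the mean over all tested compounds plus 3 SD, cut at about 4.2% in these data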;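 note: 0% = DAX1-transfected cells with DMSO and 100% = empty-vector control cells with DMSO; inhibition shows as a rise in luminescence from relieved DAX1 repression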
# Target sequence (P51843 207-470 limits assumed): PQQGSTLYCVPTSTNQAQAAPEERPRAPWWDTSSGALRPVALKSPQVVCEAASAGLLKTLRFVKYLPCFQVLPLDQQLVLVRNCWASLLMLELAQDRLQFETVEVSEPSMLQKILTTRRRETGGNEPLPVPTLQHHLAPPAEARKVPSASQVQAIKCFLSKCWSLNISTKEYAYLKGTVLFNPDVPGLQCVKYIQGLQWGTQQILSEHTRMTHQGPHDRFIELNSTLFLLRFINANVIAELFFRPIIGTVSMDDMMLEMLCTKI
# DAX1 inh-2: blocks DAX1 repression of SF-1 activated StAR promoter; HEK293T StAR-luciferase reporter, SF-1/DAX-1 repression relief; inhibition, % at 6.8 µM; 370,000 tested, 1.1% active; AID 652010;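 active = inhibition above the mean over all tested compounds plus 3 SD, cut at about 3.6% in these data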;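 note: 0% = DAX-1 cells with DMSO and 100% = cells lacking DAX-1 with DMSO; higher inhibition means more luminescence from relief of DAX-1 repression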
# Starred values were filed as active, the others as inactive; nt = not tested or not shown. This is a sample that favours compounds with a hit; in the whole collection about 4.8% have one here.
SMILES,hcDAF12 agonist,hgDAF-12 ag,SMARCA2 act,ssDAF12 agonist,DAX1 inh-1,DAX1 inh-2
CC(C)[C@H](NC(=O)[C@@H]1CCCN1)C(=O)N1CCC2CCN(S(=O)(=O)c3ccccc3)CC21 (stereo partly specified),-2.5,0.6,-5.2,-1.1,nt,0.1
COc1cccc(C(=O)Nc2cccc3cccnc23)c1OC,nt,nt,nt,nt,4.3*,nt
CCOc1ccc(CCNC(=O)c2cc([N+](=O)[O-])ccc2N2CCOCC2)cc1OCC,0.6,0.8,7.9*,-0.4,0.3,0.0
COC(=O)c1ccc(-c2n[nH]c(=O)c3ccccc23)cc1,-1.7,-0.2,1.7,-1.2,-0.3,0.3
CCC(NC(=O)c1cc(COc2ccc(Cl)cc2OC)on1)c1ccncc1 (stereo unspecified),0.8,11.6*,5.2,-0.2,0.6,-0.9
CNc1ccccc1/C(O)=C(\C#N)C(=O)NCc1cccs1,-0.7,2.6,-1.8,-0.8,nt,-2.5
OC(COc1ccc2ccccc2c1)CN1CCN(c2ccc(F)cc2)CC1 (stereo unspecified),-0.3,0.0,1.0,-0.1,6.9*,-0.1
CCCCOC(=O)/C=C\C(=O)OCCCC,-1.3,-1.1,1.0,-1.1,6.9*,0.6
Cc1ccc(C(=O)C(C)OC(=O)Cc2c[nH]c3ccccc23)cc1 (stereo unspecified),2.9,-2.6,1.5,0.9*,0.5,0.2
O=C(NC1CCCCN(Cc2cccc(C(F)(F)F)c2)C1=O)C1C2CC3CC(C2)CC1C3 (stereo unspecified),-2.2,-0.1,-0.9,-1.5,nt,-1.8
Cc1cccc(NC(=O)Nc2ccc(C)c(C)c2)n1,6.2*,6.7,5.2,0.6,2.0,0.8
Cc1nc2cc(C(=O)N3CCN(C(=O)C(Cl)Cl)CC3)ccc2n1C1CCCC1,0.8,-1.6,-5.5,-1.3,nt,-2.7
Nc1nc(N)nc(-c2cc(F)ccc2O)n1,-3.1,3.4,7.9*,-0.8,-0.8,-1.1
CCCCc1cc(=O)oc2cc(C)cc(OCC(=O)N3C[C@H]4C[C@@H](C3)c3cccc(=O)n3C4)c12,-0.8,0.9,0.2,-1.0,7.0*,0.9
CC(=O)Oc1cc(O)c2c(=O)c(OC(C)=O)c(-c3ccc(OC(C)=O)c(OC(C)=O)c3)oc2c1,nt,nt,nt,nt,4.5*,nt
CCCn1nnc(NC(=O)c2ccccc2Br)n1,1.6,2.4,2.6,-1.4,0.8,1.1
COc1ccc(CNC(=O)OC2CC3CC2[C@H]2CCCCN2C3)cc1 (stereo partly specified),-3.6,1.1,1.6,0.1,nt,-1.1
CCCCCNC(=O)C(=O)C1C(=O)Nc2ccccc21 (stereo unspecified),4.2,-0.4,-2.5,0.6,2.6,-0.2
O=[N+]([O-])c1cc2c(ccc3occc32)o1,-0.8,-7.0,1.7,-1.1,nt,-4.1
C/C(=N\O)C(C)(C)Nc1cccc(F)c1,-0.3,0.2,-4.7,-0.7,5.2*,0.5
Cc1ccc(NC(=O)CN2CCC(NC(=O)Cc3ccccc3)CC2)c(C)c1,-1.1,1.8,1.1,1.2*,2.2,-0.2
O=C(NCc1cccs1)C1CCN(S(=O)(=O)c2ccc([N+](=O)[O-])cc2)CC1,-2.4,-3.1,-4.4,-1.8,nt,-0.7
C=CCn1c(=O)c(C(=O)Nc2ccc(C)cc2)c(O)c2ccccc21,2.0,4.1,-3.6,1.0*,0.2,0.4
COc1cc(C=Nn2c(-c3n[nH]c4c3CCC4)n[nH]c2=S)ccc1OCc1ccccc1,3.5,6.0,-2.2,-0.5,nt,0.5
Cc1ccc(C)c(NC(=S)c2nc3ccccc3s2)c1,5.8*,2.1,4.1,1.0*,-1.8,-0.1
SMILES,hcDAF12 agonist,hgDAF-12 ag,SMARCA2 act,ssDAF12 agonist,DAX1 inh-1,DAX1 inh-2
FC(F)Oc1ccc(C2N=C(c3ccccc3)NO2)cc1 (stereo unspecified),4.2,13.2*,3.2,0.5,1.0,1.1
Cc1ccccc1CS(=O)(=O)Cc1ccc(C(=O)Nc2ccc(F)cc2)o1,-5.7,-7.5,-7.4,-2.0,nt,-3.7
CC1=C2NC(N)=[N+](Cc3ccc4c(c3)OCO4)CC2n2c(=O)n(-c3ccccc3)c(=O)n2C1 (stereo unspecified),-2.4,-0.3,-0.5,-1.5,nt,0.0
COc1ccc(C)cc1Nc1nc(N)c2ccccc2n1,-0.5,2.6,0.5,-1.2,-2.5,0.3
COc1cccc(C(=O)Nc2nnc(C3CCCO3)s2)c1 (stereo unspecified),2.4,8.7,5.9,1.0*,2.4,2.3
c1ccc(-c2nc3c4ccccc4ccn3c2CC2CCCCC2)cc1,5.6*,6.0,3.9,0.5,nt,1.2
C(=NN=Cc1c[nH]c2ccccc12)c1c[nH]c2ccccc12,6.1*,3.2,3.6,-0.1,1.4,-0.1
c1ccc(-n2cnnc2SCc2nc3ccccc3s2)cc1,4.6,7.2,3.8,1.0*,3.0,1.4
CC(CC(=O)c1ccc(F)cc1)N1CCN(c2ccccc2)CC1 (stereo unspecified),0.9,5.3,2.1,-0.8,0.9,0.7
CCOC(=O)NC(=O)CSc1nc(C)cc(C)c1C#N,3.1,12.6*,2.8,-0.7,-1.1,3.5
COC(=O)[C@]12C[C@H](CC(=O)NCc3cccs3)C(=O)N(Cc3ccc(Cl)cc3Cl)C1=C[C@H](C(C)C)O[C@@H]2C1CC1,0.4,0.7,-3.0,-1.5,nt,-0.2
CCCCCCC(=O)NC1CCCCN(Cc2cccc(Cl)c2)C1=O (stereo unspecified),-2.5,0.4,3.8,-1.3,nt,0.2
CC(=O)c1ccc(NC(=O)NC2CCCCN(Cc3cccc(Cl)c3)C2=O)cc1 (stereo unspecified),-3.1,0.5,-4.5,-1.6,nt,-1.2
O=C(NNC(=O)c1ccccc1F)c1cccc(-n2cccc2)c1,-0.9,4.4,1.9,-0.9,1.4,3.7*
O=C(c1ccccc1)c1ccc2nc[nH]c2c1,6.3*,6.7,-0.4,0.5,-0.2,1.1
Cc1cc(O)ccc1N=Cc1c(C(F)(F)F)[nH][nH]c1=O,-0.5,-1.0,1.1,-0.9,4.4*,-0.6
CCOc1ccc(-c2noc(-c3ccncc3)n2)cc1OCC,0.6,0.2,-2.7,-0.1,0.1,0.2
COC(=O)c1cc2c(c3c4cc(OC)ccc4n(S(=O)(=O)c4ccc(F)cc4)c13)C(=O)N(Cc1ccccc1)C2,-0.7,0.8,-4.3,-0.9,nt,0.1
O=c1ccn(-c2ccccc2)[nH]1,-0.2,2.9,0.4,-1.4,4.4*,-0.3
O=C(COC(=O)/C=C/c1ccccc1)Nc1ccc(Cl)cn1,1.4,1.0,0.5,-1.1,1.8,-0.7
COc1cccc(-c2nn(C)c3sc(C(=O)NCc4ccco4)cc23)c1,0.2,1.7,7.7,-1.3,-0.1,-1.5
CCOC(=O)c1sc2nc3c(cc2c1N)C(=O)CC(C)(C)C3,-1.9,1.4,2.2,-1.1,4.4*,0.9
